From ChEMBL document CHEMBL1961873, “Compounds: GSK PKIS; Assays: Nanosyn kinase panel” (2012)

Columns and labels:
[1] = system: Epidermal growth factor receptor (Homo sapiens), P00533 [T790M]; conditions: at 1 µM
[2] = system: Epidermal growth factor receptor (Homo sapiens), P00533 [L858R,T790M]; conditions: at 0.1 µM
[3] = system: Epidermal growth factor receptor (Homo sapiens), P00533 [L858R,T790M]; conditions: at 1 µM
[4] = molecular target: Ephrin type-A receptor 2 (Homo sapiens) (UniProt P29317); conditions: at 0.1 µM
[5] = molecular target: Ephrin type-A receptor 2 (Homo sapiens) (UniProt P29317); conditions: at 1 µM
[6] = molecular target: T1, Ephrin type-A receptor 3 (Homo sapiens) (UniProt P29320); conditions: at 0.1 µM
T1 sequence (whole entry): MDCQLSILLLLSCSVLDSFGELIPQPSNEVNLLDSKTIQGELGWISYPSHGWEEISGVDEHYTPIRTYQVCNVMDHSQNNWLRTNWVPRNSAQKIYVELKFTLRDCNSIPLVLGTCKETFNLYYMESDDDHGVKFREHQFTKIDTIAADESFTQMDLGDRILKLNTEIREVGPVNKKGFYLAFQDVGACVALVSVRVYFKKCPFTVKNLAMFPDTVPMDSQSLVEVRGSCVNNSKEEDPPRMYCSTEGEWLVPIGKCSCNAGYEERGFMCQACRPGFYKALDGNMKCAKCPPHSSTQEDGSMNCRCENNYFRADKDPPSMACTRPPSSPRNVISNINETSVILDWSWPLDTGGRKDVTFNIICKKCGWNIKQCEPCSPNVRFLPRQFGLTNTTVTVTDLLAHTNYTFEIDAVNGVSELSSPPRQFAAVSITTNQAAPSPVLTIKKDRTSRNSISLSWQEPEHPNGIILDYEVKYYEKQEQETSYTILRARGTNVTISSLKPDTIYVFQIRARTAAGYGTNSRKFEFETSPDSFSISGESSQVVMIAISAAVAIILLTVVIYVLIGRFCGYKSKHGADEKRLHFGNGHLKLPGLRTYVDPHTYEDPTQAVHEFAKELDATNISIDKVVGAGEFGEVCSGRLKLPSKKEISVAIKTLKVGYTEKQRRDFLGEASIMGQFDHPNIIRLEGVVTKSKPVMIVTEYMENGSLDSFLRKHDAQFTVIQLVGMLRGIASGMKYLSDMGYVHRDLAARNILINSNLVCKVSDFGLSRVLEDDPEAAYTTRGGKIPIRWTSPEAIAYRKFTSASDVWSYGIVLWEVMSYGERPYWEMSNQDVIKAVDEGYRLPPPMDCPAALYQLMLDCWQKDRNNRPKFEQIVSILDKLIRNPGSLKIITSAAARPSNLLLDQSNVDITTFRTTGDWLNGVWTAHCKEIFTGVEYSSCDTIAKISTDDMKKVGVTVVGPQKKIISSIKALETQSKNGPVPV

[7] = molecular target: T1, Ephrin type-A receptor 3 (Homo sapiens); conditions: at 1 µM
[8] = molecular target: Ephrin type-A receptor 4 (Homo sapiens) (UniProt P54764); conditions: at 0.1 µM
[9] = molecular target: Ephrin type-A receptor 4 (Homo sapiens) (UniProt P54764); conditions: at 1 µM
[10] = molecular target: T2, Ephrin type-B receptor 2 (Homo sapiens) (UniProt P29323); conditions: at 0.1 µM
T2 sequence (whole entry): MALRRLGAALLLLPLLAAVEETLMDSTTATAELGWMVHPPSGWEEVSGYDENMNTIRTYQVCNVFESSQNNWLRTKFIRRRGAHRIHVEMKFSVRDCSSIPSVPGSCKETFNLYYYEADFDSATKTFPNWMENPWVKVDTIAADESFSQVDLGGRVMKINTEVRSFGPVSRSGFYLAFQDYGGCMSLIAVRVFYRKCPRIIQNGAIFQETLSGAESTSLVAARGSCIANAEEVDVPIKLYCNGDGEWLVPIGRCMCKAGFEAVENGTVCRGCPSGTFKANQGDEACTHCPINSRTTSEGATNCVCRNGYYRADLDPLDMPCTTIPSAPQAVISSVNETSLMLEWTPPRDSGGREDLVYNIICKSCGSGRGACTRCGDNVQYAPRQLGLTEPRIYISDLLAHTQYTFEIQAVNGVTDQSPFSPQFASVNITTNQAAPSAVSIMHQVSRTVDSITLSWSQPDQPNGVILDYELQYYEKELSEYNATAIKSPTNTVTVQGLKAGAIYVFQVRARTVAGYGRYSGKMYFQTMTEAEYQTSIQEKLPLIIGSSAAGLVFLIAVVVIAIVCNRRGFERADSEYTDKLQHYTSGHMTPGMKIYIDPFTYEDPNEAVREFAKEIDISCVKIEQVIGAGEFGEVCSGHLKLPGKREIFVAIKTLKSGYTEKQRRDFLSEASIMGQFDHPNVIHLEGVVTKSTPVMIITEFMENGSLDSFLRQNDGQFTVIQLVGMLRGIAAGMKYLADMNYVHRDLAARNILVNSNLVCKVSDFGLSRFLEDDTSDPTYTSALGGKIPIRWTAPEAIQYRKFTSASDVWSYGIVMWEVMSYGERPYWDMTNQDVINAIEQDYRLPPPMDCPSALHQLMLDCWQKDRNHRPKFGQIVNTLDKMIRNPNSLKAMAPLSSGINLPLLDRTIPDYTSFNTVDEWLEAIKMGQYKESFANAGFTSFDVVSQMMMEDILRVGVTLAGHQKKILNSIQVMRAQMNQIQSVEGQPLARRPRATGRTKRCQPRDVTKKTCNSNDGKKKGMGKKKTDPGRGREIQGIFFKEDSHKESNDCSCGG

[11] = molecular target: T2, Ephrin type-B receptor 2 (Homo sapiens); conditions: at 1 µM
[12] = molecular target: T3, Ephrin type-B receptor 3 (Homo sapiens) (UniProt P54753); conditions: at 0.1 µM
T3 sequence (whole entry): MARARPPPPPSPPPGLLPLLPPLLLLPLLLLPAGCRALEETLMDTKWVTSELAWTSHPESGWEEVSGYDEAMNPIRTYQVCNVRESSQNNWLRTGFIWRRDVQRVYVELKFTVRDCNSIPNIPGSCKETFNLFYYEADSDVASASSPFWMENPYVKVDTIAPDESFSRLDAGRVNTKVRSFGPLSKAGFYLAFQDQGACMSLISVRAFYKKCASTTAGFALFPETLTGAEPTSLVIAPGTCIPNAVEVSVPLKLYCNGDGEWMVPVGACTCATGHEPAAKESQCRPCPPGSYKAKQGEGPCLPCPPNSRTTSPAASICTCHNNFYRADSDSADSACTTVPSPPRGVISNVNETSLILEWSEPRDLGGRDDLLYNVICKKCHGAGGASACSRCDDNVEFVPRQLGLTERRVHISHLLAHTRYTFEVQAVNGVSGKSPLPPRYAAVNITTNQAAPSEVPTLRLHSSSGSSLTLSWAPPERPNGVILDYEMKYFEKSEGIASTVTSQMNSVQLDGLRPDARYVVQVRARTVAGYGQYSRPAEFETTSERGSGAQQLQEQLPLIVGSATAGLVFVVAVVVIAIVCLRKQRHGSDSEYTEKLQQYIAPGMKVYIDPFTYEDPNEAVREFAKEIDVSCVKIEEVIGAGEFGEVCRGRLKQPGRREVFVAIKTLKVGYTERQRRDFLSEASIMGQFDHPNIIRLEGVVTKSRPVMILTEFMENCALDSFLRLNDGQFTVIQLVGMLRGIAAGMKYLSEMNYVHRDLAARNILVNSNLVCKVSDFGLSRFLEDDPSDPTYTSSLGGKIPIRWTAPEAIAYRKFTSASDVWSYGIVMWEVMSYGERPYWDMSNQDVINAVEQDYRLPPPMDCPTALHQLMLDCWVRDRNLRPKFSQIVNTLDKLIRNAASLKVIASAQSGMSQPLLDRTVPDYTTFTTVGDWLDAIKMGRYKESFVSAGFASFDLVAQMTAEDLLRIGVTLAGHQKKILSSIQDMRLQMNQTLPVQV

[13] = molecular target: T3, Ephrin type-B receptor 3 (Homo sapiens); conditions: at 1 µM
[14] = molecular target: T4, Ephrin type-B receptor 4 (Homo sapiens) (UniProt P54760); conditions: at 0.1 µM
T4 sequence (whole entry): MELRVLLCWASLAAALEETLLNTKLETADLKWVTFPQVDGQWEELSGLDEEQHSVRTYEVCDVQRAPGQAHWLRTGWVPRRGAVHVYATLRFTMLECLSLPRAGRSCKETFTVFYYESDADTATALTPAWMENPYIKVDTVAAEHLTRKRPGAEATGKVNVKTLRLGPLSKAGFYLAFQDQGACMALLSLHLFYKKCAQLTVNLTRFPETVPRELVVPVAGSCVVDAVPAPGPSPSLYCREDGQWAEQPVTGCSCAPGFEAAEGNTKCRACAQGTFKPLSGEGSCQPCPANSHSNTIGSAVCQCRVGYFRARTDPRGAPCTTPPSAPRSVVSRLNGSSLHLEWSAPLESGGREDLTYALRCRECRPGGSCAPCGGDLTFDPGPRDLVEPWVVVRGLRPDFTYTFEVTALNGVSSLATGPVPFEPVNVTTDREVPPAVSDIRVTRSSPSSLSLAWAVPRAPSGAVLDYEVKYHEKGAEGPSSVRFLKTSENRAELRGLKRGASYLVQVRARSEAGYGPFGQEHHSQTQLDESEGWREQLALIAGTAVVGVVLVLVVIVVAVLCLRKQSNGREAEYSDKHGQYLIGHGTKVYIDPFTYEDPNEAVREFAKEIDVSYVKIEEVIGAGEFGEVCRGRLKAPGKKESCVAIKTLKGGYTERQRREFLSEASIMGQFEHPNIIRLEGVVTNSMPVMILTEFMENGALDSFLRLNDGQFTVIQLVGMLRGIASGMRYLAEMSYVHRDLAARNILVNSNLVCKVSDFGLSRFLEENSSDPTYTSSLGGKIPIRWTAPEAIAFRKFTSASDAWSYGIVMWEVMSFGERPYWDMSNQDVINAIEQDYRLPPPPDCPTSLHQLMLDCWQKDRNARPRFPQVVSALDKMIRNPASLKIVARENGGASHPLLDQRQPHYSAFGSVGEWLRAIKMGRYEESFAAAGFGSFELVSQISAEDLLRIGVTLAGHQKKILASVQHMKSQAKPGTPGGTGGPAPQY

[15] = molecular target: T4, Ephrin type-B receptor 4 (Homo sapiens); conditions: at 1 µM
[16] = molecular target: Receptor tyrosine-protein kinase erbB-2 (Homo sapiens) (UniProt P04626); conditions: at 0.1 µM
[17] = molecular target: Receptor tyrosine-protein kinase erbB-2 (Homo sapiens) (UniProt P04626); conditions: at 1 µM
[18] = molecular target: Receptor tyrosine-protein kinase erbB-4 (Homo sapiens) (UniProt Q15303); conditions: at 0.1 µM
[19] = molecular target: Receptor tyrosine-protein kinase erbB-4 (Homo sapiens) (UniProt Q15303); conditions: at 1 µM
[20] = molecular target: Tyrosine-protein kinase Fer (Homo sapiens) (UniProt P16591); conditions: at 0.1 µM;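 further: reported figures are averaged percent inhibition of FER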

Sequence of Receptor tyrosine-protein kinase erbB-2 (Homo sapiens) (P04626 whole entry): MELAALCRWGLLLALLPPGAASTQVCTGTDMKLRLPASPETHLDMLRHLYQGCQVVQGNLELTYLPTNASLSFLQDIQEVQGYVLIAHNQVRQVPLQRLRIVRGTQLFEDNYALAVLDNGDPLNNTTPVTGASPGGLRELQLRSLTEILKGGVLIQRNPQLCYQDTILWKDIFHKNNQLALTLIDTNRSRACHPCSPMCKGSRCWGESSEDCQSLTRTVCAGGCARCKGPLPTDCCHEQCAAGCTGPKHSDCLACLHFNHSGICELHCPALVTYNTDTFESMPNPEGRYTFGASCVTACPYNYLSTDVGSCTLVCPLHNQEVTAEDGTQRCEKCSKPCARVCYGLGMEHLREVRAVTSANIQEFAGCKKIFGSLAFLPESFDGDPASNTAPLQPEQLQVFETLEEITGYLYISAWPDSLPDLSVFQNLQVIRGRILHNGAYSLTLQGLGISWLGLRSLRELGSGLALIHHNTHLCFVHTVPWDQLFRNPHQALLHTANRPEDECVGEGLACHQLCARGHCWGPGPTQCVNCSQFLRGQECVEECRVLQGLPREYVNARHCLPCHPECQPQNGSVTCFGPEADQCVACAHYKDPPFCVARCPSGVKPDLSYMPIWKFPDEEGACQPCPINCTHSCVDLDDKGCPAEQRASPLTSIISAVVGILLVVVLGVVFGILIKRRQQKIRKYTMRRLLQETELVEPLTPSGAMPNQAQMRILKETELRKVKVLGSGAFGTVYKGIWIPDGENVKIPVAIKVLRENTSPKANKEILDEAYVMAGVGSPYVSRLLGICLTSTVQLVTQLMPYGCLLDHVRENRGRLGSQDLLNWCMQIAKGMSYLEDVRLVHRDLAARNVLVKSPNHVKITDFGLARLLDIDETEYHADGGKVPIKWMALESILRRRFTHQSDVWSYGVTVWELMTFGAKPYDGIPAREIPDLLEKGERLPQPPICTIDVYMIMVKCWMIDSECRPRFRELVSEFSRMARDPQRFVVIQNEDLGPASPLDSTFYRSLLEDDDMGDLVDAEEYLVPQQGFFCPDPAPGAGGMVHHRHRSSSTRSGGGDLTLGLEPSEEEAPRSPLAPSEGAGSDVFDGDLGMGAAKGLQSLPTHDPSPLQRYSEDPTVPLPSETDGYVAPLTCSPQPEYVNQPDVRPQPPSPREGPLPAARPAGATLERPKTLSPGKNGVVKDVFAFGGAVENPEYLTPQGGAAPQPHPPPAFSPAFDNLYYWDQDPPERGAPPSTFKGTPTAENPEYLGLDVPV
Sequence of Ephrin type-A receptor 2 (Homo sapiens) (P29317 whole entry): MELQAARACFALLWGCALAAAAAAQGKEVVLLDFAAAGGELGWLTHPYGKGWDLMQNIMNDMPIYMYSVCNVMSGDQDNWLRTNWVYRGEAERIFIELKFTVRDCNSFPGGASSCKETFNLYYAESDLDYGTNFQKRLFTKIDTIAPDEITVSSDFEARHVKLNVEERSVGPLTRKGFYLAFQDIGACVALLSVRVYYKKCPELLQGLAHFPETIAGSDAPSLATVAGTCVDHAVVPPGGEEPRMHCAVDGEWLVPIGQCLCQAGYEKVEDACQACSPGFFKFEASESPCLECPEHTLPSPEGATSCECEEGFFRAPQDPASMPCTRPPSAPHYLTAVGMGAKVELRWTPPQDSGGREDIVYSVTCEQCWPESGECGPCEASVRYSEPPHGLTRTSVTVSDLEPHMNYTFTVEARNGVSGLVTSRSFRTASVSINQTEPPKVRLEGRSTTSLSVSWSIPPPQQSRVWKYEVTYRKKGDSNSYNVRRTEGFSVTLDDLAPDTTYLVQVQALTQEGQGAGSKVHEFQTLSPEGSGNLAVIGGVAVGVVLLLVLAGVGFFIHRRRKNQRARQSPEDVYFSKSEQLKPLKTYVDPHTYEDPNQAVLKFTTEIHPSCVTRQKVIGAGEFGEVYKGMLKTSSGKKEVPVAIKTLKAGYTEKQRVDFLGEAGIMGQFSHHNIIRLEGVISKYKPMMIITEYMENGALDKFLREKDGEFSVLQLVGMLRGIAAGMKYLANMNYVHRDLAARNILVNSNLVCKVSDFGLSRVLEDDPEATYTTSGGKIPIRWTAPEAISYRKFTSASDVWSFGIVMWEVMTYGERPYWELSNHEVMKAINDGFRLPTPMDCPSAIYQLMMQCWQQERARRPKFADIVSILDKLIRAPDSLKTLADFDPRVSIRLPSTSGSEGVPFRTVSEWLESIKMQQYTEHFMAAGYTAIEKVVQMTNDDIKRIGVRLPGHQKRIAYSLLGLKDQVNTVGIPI
Sequence of Receptor tyrosine-protein kinase erbB-4 (Homo sapiens) (Q15303 whole entry): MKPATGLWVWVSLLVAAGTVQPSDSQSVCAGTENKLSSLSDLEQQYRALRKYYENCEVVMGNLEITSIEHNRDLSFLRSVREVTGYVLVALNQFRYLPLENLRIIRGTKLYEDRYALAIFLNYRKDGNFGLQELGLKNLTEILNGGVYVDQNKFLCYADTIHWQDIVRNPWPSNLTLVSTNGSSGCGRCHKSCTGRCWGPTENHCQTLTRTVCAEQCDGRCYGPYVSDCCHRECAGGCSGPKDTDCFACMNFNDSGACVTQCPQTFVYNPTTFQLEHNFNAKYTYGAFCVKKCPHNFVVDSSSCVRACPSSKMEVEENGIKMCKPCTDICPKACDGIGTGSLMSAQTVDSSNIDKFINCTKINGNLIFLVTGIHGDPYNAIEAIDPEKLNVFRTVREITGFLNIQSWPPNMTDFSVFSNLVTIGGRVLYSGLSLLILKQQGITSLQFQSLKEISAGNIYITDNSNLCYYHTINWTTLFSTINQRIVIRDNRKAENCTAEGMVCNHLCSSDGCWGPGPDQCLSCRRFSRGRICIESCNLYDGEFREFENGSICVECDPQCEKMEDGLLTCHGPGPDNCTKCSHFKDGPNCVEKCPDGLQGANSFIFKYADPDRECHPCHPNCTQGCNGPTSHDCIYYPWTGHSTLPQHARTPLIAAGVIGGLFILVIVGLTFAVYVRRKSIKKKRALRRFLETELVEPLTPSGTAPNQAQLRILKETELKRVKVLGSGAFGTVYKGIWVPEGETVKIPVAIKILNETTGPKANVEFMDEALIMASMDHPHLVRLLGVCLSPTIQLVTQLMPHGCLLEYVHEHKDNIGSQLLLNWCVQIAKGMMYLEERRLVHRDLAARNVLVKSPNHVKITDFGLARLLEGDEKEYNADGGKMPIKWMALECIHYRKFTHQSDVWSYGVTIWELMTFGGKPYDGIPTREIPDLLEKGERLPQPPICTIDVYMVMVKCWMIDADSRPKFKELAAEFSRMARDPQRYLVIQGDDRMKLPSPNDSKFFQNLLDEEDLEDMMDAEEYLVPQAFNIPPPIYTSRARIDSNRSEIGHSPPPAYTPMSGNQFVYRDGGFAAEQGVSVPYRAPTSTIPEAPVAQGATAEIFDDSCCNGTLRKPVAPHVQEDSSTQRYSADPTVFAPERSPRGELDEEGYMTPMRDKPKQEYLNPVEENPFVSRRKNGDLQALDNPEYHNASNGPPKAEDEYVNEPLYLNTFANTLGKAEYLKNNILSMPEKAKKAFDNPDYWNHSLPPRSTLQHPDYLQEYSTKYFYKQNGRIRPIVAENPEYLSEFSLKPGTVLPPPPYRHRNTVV
Sequence of Epidermal growth factor receptor (Homo sapiens), P00533 [L858R,T790M] (P00533 whole entry T790M/L858R, looked up): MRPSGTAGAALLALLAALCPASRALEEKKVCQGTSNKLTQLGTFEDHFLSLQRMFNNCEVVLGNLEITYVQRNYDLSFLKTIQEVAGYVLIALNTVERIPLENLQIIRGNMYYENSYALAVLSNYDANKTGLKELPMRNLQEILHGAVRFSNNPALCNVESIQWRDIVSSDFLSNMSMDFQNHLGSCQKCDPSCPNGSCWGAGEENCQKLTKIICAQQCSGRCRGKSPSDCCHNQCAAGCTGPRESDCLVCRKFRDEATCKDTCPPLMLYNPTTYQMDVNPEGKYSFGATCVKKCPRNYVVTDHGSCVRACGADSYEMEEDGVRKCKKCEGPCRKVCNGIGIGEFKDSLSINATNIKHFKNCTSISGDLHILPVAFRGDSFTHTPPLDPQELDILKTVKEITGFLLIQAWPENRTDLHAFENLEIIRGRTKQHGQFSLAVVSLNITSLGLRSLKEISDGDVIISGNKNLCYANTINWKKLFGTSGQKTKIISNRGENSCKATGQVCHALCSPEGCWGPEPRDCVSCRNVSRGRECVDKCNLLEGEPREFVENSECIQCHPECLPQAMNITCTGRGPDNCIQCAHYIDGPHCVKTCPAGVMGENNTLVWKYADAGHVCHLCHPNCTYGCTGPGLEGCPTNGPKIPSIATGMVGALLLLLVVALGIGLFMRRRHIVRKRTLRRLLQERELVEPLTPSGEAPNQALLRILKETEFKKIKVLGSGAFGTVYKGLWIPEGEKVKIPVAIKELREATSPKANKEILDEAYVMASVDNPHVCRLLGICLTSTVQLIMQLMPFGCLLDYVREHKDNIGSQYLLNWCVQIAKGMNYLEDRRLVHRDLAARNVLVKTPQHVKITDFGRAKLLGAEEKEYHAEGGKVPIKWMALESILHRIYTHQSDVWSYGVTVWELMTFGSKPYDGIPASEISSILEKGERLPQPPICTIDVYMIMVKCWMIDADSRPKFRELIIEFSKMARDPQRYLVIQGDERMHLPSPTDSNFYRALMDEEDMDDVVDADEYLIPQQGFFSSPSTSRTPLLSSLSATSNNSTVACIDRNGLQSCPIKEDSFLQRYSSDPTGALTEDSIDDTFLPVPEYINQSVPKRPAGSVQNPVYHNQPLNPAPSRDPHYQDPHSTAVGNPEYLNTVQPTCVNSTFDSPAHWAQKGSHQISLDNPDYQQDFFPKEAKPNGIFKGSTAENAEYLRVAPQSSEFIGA

Structure (SMILES): COc1cc2c(cc1Nc1nc(Nc3cccc(F)c3C(N)=O)c3cc[nH]c3n1)N(C(=O)CN1CCN(C(C)C)CC1)CC2
- inhibition [1]: 27%
- inhibition [2]: 1.09%
- inhibition [3]: 47.3%
- inhibition [4]: 1.37%
- inhibition [5]: 0.53%
- inhibition [6]: 1.47%
- inhibition [7]: 0.43%
- inhibition [8]: 3.76%
- inhibition [9]: 4.41%
- inhibition [10]: 2.75%
- inhibition [11]: 3.39%
- inhibition [12]: 1.98%
- inhibition [13]: 0.18%
- inhibition [14]: 1.3%
- inhibition [15]: 2.98%
- inhibition [16]: 2.36%
- inhibition [17]: 3.48%
- inhibition [18]: 16.9%
- inhibition [19]: 59.7%
- inhibition [20]: 8%

Structure (SMILES): COC(=O)Nc1nc2ccc(Oc3ccc(NC(=O)Nc4cc(C(F)(F)F)ccc4F)cc3)cc2s1
- inhibition [1]: -0.72%
- inhibition [2]: 1.64%
- inhibition [3]: -2.5%
- inhibition [4]: 63.5%
- inhibition [5]: 93.5%
- inhibition [6]: 51.3%
- inhibition [7]: 68.4%
- inhibition [8]: 83.3%
- inhibition [9]: 86.1%
- inhibition [10]: 74.1%
- inhibition [11]: 83.7%
- inhibition [12]: 16.8%
- inhibition [13]: 36.6%
- inhibition [14]: 29.6%
- inhibition [15]: 73%
- inhibition [16]: -0.44%
- inhibition [17]: -0.72%
- inhibition [18]: 3.56%
- inhibition [19]: 3.36%
- inhibition [20]: 3.43%

Structure (SMILES): CC(C)c1ccc(-c2cc(-c3c[nH]nc3-c3ccccn3)ccn2)cc1
- inhibition [1]: 0.59%
- inhibition [2]: -1.17%
- inhibition [3]: -2.79%
- inhibition [4]: -1.11%
- inhibition [5]: -2.27%
- inhibition [6]: 2.58%
- inhibition [7]: 5.79%
- inhibition [8]: 6.74%
- inhibition [9]: 4.1%
- inhibition [10]: 7.84%
- inhibition [11]: 5.4%
- inhibition [12]: 3.79%
- inhibition [13]: 1.74%
- inhibition [14]: 0.47%
- inhibition [15]: 2.78%
- inhibition [16]: 0.79%
- inhibition [17]: -1.43%
- inhibition [18]: 4.41%
- inhibition [19]: 6.32%
- inhibition [20]: 2.22%
